# Unmarked numbers belong to inactive results. For some assays here: Measured potencies and affinities stand elsewhere. Active and inactive are the calls of the source. Unless noted, no rule for the calls is given here.
# Experiments:
# [1] = antimalarial activity against Dd2 strain (AID 2302;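 active = growth inhibition above 50% at the single 2 µM test dose, taken to imply half-maximal potency below 2 µM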;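 also: 0% = DMSO untreated growth and 100% = chloroquine plus artemisinin killed control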); conditions: P. falciparum Dd2 in RBCs, LDH growth readout, 72 h; at 2 µM; active compounds read high
# [2] = human hepatoma cell viability loss – ATP luminescence, cytotoxicity control for P. falciparum antimalarial project, primary screen (AID 2303;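 active = inhibition above 50%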;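 also: 0% = DMSO wells and 100% = digitonin-killed cells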); conditions: HepG2 viability, 24-48 h, at 10 µM, active compounds read high
# [3] = target: L-lactate dehydrogenase (Plasmodium falciparum (isolate CDC / Honduras)) (UniProt Q27743); assay: PfLDH activity inhibition – cell lysate, 3D7 strain, counter-screen for P. falciparum growth inhibition project (AID 2304);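 also: 0% = vehicle and 100% = reference inhibitor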; conditions: P. falciparum 3D7 crude extract, LDH APAD/NBT absorbance; at 2 µM; active compounds read high
# [4] = inhibition of 3D7 malaria parasite growth – strain 3D7 (AID 2306);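 also: 0% = DMSO wells and 100% = chloroquine plus artemisinin control wells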; conditions: P. falciparum 3D7 erythrocytic growth, LDH absorbance, 72 h; at 2 µM; active compounds read high
# [5] = target: Calcium-dependent protein kinase 1 (Plasmodium falciparum (isolate 3D7)) (UniProt P62344); assay: PfCDPK1 kinase inhibitors, biochemical, TCAMS library (AID 1159585; cut-off not given, nearly all actives have IC50 up to about 0.98 µM;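 also: inhibitors leave more ATP so luminescence rises with inhibition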); conditions: recombinant PfCDPK1, Kinase-Glo ATP depletion luminescence
# [6] = target: Plasmodium falciparum protein kinase 6 (PK6, PF3D7_1337100) (UniProt Q8IDW1); assay: PfPK6 kinase inhibitors, biochemical, TCAMS library (AID 1159586); conditions: recombinant PfPK6, Kinase-Glo ATP depletion luminescence
# [7] = target: Protein kinase 7 (PK7), Plasmodium falciparum 3D7 (PF3D7_0213400) (UniProt Q7YTF7); assay: inhibition of Plasmodium PK7 catalytic activity – biochemical, TCAMS antimalarial set, Kinase-Glo luminescence (AID 1159587); conditions: recombinant PfPK7, Kinase-Glo ATP depletion luminescence
# [8] = target: Calcium-dependent protein kinase 4 (Plasmodium falciparum (isolate 3D7)) (UniProt Q8IBS5); assay: PfCDPK4 kinase inhibitors, biochemical, TCAMS library (AID 1159588; cut-off not given, nearly all actives have IC50 up to about 0.91 µM); conditions: recombinant PfCDPK4, Kinase-Glo ATP depletion luminescence
# Calcium-dependent protein kinase 4 (Plasmodium falciparum (isolate 3D7)), sequence (Q8IBS5 whole entry, looked up): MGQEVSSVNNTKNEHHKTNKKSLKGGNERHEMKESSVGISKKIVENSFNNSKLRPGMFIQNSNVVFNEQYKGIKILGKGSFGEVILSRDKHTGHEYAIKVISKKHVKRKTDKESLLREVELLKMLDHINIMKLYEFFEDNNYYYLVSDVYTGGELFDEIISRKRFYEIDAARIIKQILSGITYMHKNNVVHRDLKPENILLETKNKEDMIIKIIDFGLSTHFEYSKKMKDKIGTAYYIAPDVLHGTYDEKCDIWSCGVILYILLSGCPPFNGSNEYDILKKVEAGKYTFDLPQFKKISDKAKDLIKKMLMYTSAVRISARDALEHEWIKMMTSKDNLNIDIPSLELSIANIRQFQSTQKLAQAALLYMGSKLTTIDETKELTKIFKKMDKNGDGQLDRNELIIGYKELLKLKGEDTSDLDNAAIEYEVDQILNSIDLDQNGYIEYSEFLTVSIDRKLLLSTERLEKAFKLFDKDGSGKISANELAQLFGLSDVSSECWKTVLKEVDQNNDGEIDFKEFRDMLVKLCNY
# L-lactate dehydrogenase (Plasmodium falciparum (isolate CDC / Honduras)), sequence (Q27743 whole entry, looked up): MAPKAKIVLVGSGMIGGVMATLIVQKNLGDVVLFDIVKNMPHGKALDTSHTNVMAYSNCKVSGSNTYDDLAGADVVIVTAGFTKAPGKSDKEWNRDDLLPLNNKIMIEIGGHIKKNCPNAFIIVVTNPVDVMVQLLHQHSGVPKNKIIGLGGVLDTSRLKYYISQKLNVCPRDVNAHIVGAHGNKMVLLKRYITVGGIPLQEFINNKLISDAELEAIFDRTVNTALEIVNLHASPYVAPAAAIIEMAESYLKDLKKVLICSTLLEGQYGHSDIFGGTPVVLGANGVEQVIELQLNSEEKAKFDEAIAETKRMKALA
# Protein kinase 7 (PK7), Plasmodium falciparum 3D7 (PF3D7_0213400), sequence (Q7YTF7 1-343): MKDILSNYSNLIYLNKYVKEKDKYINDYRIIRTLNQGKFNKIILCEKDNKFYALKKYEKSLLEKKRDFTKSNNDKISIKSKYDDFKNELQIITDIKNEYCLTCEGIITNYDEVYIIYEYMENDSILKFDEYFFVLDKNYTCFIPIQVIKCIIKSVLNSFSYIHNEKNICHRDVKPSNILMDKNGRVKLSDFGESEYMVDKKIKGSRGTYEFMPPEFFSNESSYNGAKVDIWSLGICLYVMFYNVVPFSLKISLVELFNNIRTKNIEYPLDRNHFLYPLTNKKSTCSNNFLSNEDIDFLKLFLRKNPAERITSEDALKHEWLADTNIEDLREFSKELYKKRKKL
# Calcium-dependent protein kinase 1 (Plasmodium falciparum (isolate 3D7)), sequence (P62344 whole entry, looked up): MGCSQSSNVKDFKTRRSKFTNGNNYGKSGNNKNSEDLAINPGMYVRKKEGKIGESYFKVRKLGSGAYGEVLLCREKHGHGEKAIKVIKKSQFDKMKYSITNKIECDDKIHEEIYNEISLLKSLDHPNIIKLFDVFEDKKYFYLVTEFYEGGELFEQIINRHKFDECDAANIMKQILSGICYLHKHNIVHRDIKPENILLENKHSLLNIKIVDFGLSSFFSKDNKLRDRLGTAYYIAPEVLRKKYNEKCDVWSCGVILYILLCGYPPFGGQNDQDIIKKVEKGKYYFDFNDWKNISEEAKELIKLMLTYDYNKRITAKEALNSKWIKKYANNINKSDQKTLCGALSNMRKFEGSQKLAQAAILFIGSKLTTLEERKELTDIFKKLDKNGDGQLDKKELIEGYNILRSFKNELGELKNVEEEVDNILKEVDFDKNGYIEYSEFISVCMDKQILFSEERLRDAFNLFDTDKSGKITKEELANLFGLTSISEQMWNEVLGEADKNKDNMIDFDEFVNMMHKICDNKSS
# Plasmodium falciparum protein kinase 6 (PK6, PF3D7_1337100), sequence (Q8IDW1 1-305): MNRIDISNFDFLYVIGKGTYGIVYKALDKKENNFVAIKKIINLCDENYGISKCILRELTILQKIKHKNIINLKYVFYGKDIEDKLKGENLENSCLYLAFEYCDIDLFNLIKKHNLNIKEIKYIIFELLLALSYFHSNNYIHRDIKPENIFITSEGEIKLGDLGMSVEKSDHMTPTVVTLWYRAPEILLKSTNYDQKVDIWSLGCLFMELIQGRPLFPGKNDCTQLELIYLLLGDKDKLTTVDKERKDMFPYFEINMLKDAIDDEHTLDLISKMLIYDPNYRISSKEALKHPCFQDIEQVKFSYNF
Structure (SMILES),growth inhibition [1],inhibition [2],inhibition [3] [%],growth inhibition [4],outcome [5],outcome [6],outcome [7],outcome [8]
CC(C)Cc1cn(-c2nc(-c3nc4ccccc4[nH]3)cs2)c2ccncc12,99% (active),34%,-2,102% (active),inactive,inactive,inactive,inactive
CC1CN(Cc2cccc(-c3ccc(-c4nc5ccccc5[nH]4)cc3)c2)CC(C)O1 (stereo not given),88% (active),37%,-6,90% (active),inactive,inactive,inactive,inactive
CCCCCCn1c(Sc2ccc(C#N)c([N+](=O)[O-])c2)nnc1-c1cc(OC)cc(OC)c1,41%,35%,-5,95% (active),inactive,inactive,inactive,inactive
N#Cc1ccc2[nH]cc(CN3CCC4(CC3)CN(CCNCc3ccccc3)C(=O)CO4)c2c1,-2%,-3%,1,98% (active),inactive,inactive,inactive,inactive
CCOc1ccc(C2CCN(CCN3CCC(NC(=O)c4ccc(-c5ccc(C(F)(F)F)cc5)cc4)CC3)CC2)c(OCC2CC2)c1,65% (active),13%,-9,99% (active),inactive,inactive,inactive,inactive
CCSc1ccccc1COc1c(C)nc(N)nc1N,4%,54% (active),3,93% (active),inactive,inactive,inactive,inactive
CC(C)(C)c1ccc(NC(=O)c2ccc(CN3CCCN(Cc4cccc(C#N)c4)CC3)cc2)cc1,12%,54% (active),-5,99% (active),inactive,inactive,inactive,inactive
COc1ccc(Nc2nccc(NCCNC(=O)Nc3cc(C)ccc3C)n2)cc1,-3%,10%,2,85% (active),inactive,inactive,inactive,inactive
COc1cc(OC)cc(-c2nc3c(C#N)c(OCCN(C)C)ccc3[nH]2)c1,25%,4%,-3,99% (active),inactive,inactive,inactive,inactive
CN1CCC(c2csc3ccc(NC(=O)Nc4ccc(-c5ccncc5)c5ccccc45)cc23)CC1,71% (active),8%,0,98% (active),inactive,inactive,inactive,inactive
CC(C)(C)C(C)(C)Cc1ccc(O)c(CN2CCN(c3ccccc3)CC2)c1,98% (active),6%,0,99% (active),inactive,inactive,inactive,inactive
COc1ccc(C(=O)CCC(=O)N(Cc2ccc(-c3ccc(CNCCc4ccccc4)cn3)cc2)C(C)CN(C)C)cc1F (stereo not given),57% (active),20%,-4,98% (active),inactive,inactive,inactive,inactive
COc1ccc2c(c1)[nH]c1c(/C=C/c3ccc([N+](=O)[O-])cc3)nccc12,63% (active),4%,3,100% (active),inactive,inactive,inactive,inactive
O=C(CSc1nccn1Cc1ccco1)Nc1cc(C(F)(F)F)ccc1Cl,66% (active),9%,-4,91% (active),inactive,inactive,inactive,inactive
CC(C)CN1CCC(COc2ccc3ncn(-c4cc(O[C@H](C)c5ccccc5C(F)(F)F)c(C(N)=O)s4)c3c2)CC1,86% (active),46%,7,97% (active),inactive,inactive,inactive,inactive
COc1ccc(-c2ccc(NC(=O)c3cccc(Cl)c3)cc2)cc1CN1CCN(C)CC1,33%,42%,-2,90% (active),inactive,inactive,inactive,inactive
COCCN1CCC(NCC(C)(C)c2nc(-c3ccc(Cl)c(O)c3)c(-c3ccncc3)[nH]2)CC1,47%,-8%,-2,102% (active),inactive,inactive,inactive,inactive
CC(=O)Nc1ccc(S(=O)(=O)N2CCN(c3nc(NC4CCCC4)c4ccccc4n3)CC2)cc1,2%,7%,1,88% (active),inactive,inactive,inactive,inactive
Cc1cc(F)ccc1Nc1nc(N(C)c2ccccc2)c2cc(OCCCN(C)C)ccc2n1,49%,31%,4,100% (active),inactive,inactive,inactive,inactive
CCN(CCCN1CCCCC1)c1cc(C)nc(Nc2cc(Cl)ccc2C)n1,37%,36%,-1,99% (active),inactive,inactive,inactive,inactive

Structure (SMILES),growth inhibition [1],inhibition [2],inhibition [3] [%],growth inhibition [4],outcome [5],outcome [6],outcome [7],outcome [8]
O=C(Nc1ccc(CN2CCN(S(=O)(=O)c3cccc(Cl)c3)CC2)cc1)c1cccs1,41%,9%,0,84% (active),inactive,inactive,inactive,inactive
Cc1c[nH]c2cc(/C=C/C(=O)NC3CCC(CCN4CCc5ccc(C#N)cc5CC4)CC3)ccc12 (stereo not given),59% (active),-1%,-2,95% (active),inactive,inactive,inactive,inactive
Cc1nc(-c2ccc(-c3ccc(C(=O)Nc4ccc(I)c(OCCN5CCCC5)c4)cc3)c(C)c2)no1,35%,96% (active),-1,95% (active),inactive,inactive,inactive,inactive
CCn1ccc2c(N3CCCC3=O)cc(C(=O)N[C@@H](Cc3ccccc3)[C@H](O)CNCc3cccc(OC)c3)cc21,92% (active),4%,-5,94% (active),inactive,inactive,inactive,inactive
Cc1ccc(-c2nc3cc(NC(=O)c4ccc([N+](=O)[O-])o4)ccc3o2)cc1Cl,97% (active),24%,-3,102% (active),inactive,inactive,inactive,inactive
O=C(Nc1ccc(-c2cccc(-c3nc4ccc(C(F)(F)F)cc4[nH]3)c2)cc1)c1csnn1,25%,42%,-2,98% (active),inactive,inactive,inactive,inactive
Cc1nc2ccc3ccc(CNc4ccc5c(c4)CN([C@H](CCC(=O)O)C(=O)O)C5=O)cc3c2c(=O)[nH]1,90% (active),38%,2,87% (active),inactive,inactive,inactive,inactive
Cc1cc(-c2ccc(NC(=O)N3CCc4cc(Cl)c(N5CCN(C)CC5)cc43)cc2)ccc1C#N,83% (active),100% (active),-2,101% (active),inactive,inactive,inactive,inactive
CNc1ccc(CNCc2cccc(-c3ccc(-c4nc5c(C)cccc5[nH]4)cc3)c2)cc1,83% (active),26%,-4,102% (active),inactive,inactive,inactive,inactive
CN1CCC(Oc2ccc(CN3CC[C@H](NC(=O)c4ccc(Cl)c(Cl)c4)C3)cc2Cl)C1 (stereo not given in full),78% (active),68% (active),0,101% (active),inactive,inactive,inactive,inactive
OCCNc1nc(Nc2ccc(Cl)cc2)nc2ccccc12,99% (active),30%,-1,102% (active),inactive,inactive,inactive,inactive
CC1(C)N=C(N)N=C(N)N1OCC1COc2ccccc2O1 (stereo not given),66% (active),56% (active),-1,96% (active),inactive,inactive,inactive,inactive
O=C(Nc1ccc(N2CCN(Cc3c[nH]c4cc(F)ccc34)CC2)cc1)c1ccccc1-c1ccc(C(F)(F)F)cc1,7%,20%,9,85% (active),inactive,inactive,inactive,inactive
Cc1[nH]cc(Br)c(=O)c1-c1ccc(Oc2ccccc2)cc1,96% (active),-5%,-6,97% (active),inactive,inactive,inactive,inactive
CC(C)C[C@H](NC(=O)c1cccc(F)c1)C(=O)N[C@H](/C=N/NC(=O)c1ccccc1)CCc1ccccc1,71% (active),0%,2,93% (active),inactive,inactive,inactive,inactive
Clc1ccc(-c2cc(-c3csc(NCCN4CCOCC4)n3)on2)c(Cl)c1,86% (active),39%,-3,97% (active),inactive,inactive,inactive,inactive
O=C(Nc1cccc(-c2cccc(F)c2)c1)C1CCN(Cc2ccc(O)cc2)CC1,2%,13%,3,87% (active),inactive,inactive,inactive,inactive
O=C(Nc1ccc(Cn2ncc(N3CCCNCC3)c(Cl)c2=O)cc1)Nc1cc(Cl)cc(Cl)c1,17%,3%,3,91% (active),inactive,inactive,inactive,inactive
CC(Sc1n[nH]c(-c2cccs2)n1)C(=O)c1c[nH]c2ccccc12 (stereo not given),58% (active),-8%,6,94% (active),inactive,inactive,inactive,inactive
Clc1ccc(OCCC2CCN(CCCCCCN3CCCCC3)CC2)cc1Cl,36%,86% (active),9,97% (active),inactive,inactive,inactive,inactive

# — PubChem BioAssay
